Experimental data as given in PubChem BioAssay AID720690 (Broad Institute, 2013).
Results with a measured potency or affinity are listed apart. Active and inactive are the calls of the source.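 Rule for the calls: active = every repeat run showing a signal drop whose fitted half-maximal concentration is at most twice the top tested concentration; inconclusive = repeat runs disagree, or flat partial drop, or poor fit; inactive = the rest.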

Assay: HEK293T cytotoxicity, dose response, cytotoxicity control for miR-122 modulator project, cell-based, activator set, cherry-pick (AID 720690);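 note: 0% = neutral control wells and -100% = MG132 cytotoxic control wells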
Settings: HEK293T viability, CellTiter-Glo luminescence, 48 h; series mostly up to 26 µM; activity change, negative = cytotoxicity: at the top concentration

| Structure (SMILES) | activity change, negative = cytotoxicity |
| --- | --- |
| O=C(c1cccnc1)N1C[C@H]2[C@@H](c3ccccc31)[C@H](CO)N2C(=O)C1CCCC1 | -16.5% [at 23.5 µM] (inactive) |
| O=C(NC[C@H]1[C@H](c2ccccc2)[C@@H](CO)N1Cc1ccccn1)C1CC1 | 2.11% [at 23.5 µM] (inactive) |
| COc1ccc(CNC(=O)NCCc2c[nH]c3ccccc23)cc1 | 26.2% (inactive) |
| COCC(=O)NC[C@H]1[C@@H](c2ccc(C3=CCCC3)cc2)[C@@H](CO)N1C(=O)C1CC1 | -4.55% (inactive) |
| COc1ccc(CCNC(=O)c2c(C)cc(=O)oc2C)cc1OC | -25.6% (inactive) |
| C[C@H](CO)N1C[C@H](C)[C@H](CN(C)CC2CCCCC2)OCCCC[C@H](C)Oc2ccc(NC(=O)Nc3cccc4ccccc34)cc2C1=O | -26% [at 12 µM] (inactive) |
| O=C(CN1CCOCC1)NC[C@@H]1N[C@@H](CO)[C@@H]1c1ccc(-c2ccccc2)cc1 | -1.74% [at 23.5 µM] (inactive) |
| Nc1nc(Cl)nc2c1ncn2[C@H]1C[C@H](O)[C@@H](CO)O1 | -34.9% (inactive) |
| CC#CCCCC(=O)Nc1ccccc1C(=O)O | 4.16% (inactive) |
| c1ccc(-c2nnc3n2CCCC3)cc1 | 4.33% (inactive) |
| C/C=C/c1ccc([C@@H]2[C@H](CO)N[C@H]2CN(CC)C(=O)CN2CCOCC2)cc1 | -1.93% (inactive) |
| O=C(CNCCC1=CCCCC1)Nc1ccccc1N1CCCCCC1 | -25.6% (inactive) |
| Cc1ccc(-c2ccc3c(c2)O[C@H](CN(C)C(=O)CC2CC2)[C@H](C)CN([C@H](C)CO)S3(=O)=O)cc1 | -25.1% (inactive) |
| C/C=C/c1ccc([C@H]2[C@@H](CO)N(C(=O)CC)[C@H]2CNC(=O)CC)cc1 | -1.2% (inactive) |
| C/C=C/c1ccc([C@H]2[C@@H](CNC(=O)c3ccncc3)N(C(=O)CC)[C@H]2CO)cc1 | -7% [at 23.5 µM] (inactive) |
